Laboratory results as given in PubChem BioAssay (NCI).
The panel holds about 83,000 compounds, 20% with a hit somewhere; the sample as a whole holds those more often.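 Single-dose data. Exposure time 48 hours. Values below 10 considered active.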 The source made the active and inactive calls.

test system: MDA-MB-468 breast; experiment: NCI-60 one-dose screen, 48 h (100 = growth as untreated, 0 = no growth, -100 = all killed); settings: 10 µM unless noted

| SMILES | growth |
| --- | --- |
| C/C=C1/CN(CCCCC)CC[C@H]1C(=O)c1cc2ccccc2[nH]1 | 90.7% (inactive) |
| CN1CCOCCOCCOc2ccccc2NC(=O)c2nc(cnc2N)-c2ccc(cc2)S1(=O)=O | 41.4% (inactive) |
| CCN1C(=O)N(CC)C2Nn3c(s/c(=C\c4ccc(OC)cc4)c3=O)=NC21 (stereo not drawn) | 14.1% (inactive) |
